According to PubChem BioAssay (Tox21):
Where “and” joins values, the source holds several entries; their conditions need not be identical. Identical values can stand only once. Results filed as inconclusive are left out. Entries that show only a call come without a potency. Calls of active or inactive are those of the source. Calls come from the whole dose curve; as a rule, active = well fitted cell-killing curve with a large enough effect in the repeat runs (not every such curve was filed as active); inconclusive = weak or mixed curves, or effect the other way; inactive = no such curve, though single readings can be large or run the other way.
Potency is the fitted concentration of half-maximal effect.

Test: qHTS assay to identify small molecule antagonists of the farnesoid-X-receptor (FXR) signaling pathway - cell viability counter screen (AID 743221); note: nearly all actives have a fitted effect of over 50% in size
Details: FXR-bla HEK293T viability, CellTiter-Glo luminescence, 16 h; series mostly up to 62.6 µM
Text: National Center for Advancing Translational Sciences [NCATS]
NIH Chemical Genomics Center [NCGC]
U.S. Environmental Protection Agency [EPA]
National Institutes of Environmental Health Sciences [NIEHS]
National Toxicology Program [NTP]
U.S. Food and Drug Administration [FDA]
The farnesoid-X-receptor (FXR), a nuclear hormone receptor, is highly expressed in liver, intestine, kidney and adrenal cortex. Natural ligands of FXR are the bile acids (Cholic acid, Chenodeoxy cholic acid etc). FXR is an important regulator of diverse metabolic pathways, including the bile acid homeostasis, lipid and glucose metabolisms. FXR regulates the expression of target genes by binding either as a monomer or as a heterodimer with the retinoid X receptor (RXR). Numerous studies have reported that FXR exerts protective function during cholestasis, diabetes, liver regeneration, and cancer. To identify compounds that inhibit FXR signaling, GeneBLAzer FXR-UAS-bla HEK 293T cell line (Invitrogen, Carlsbad, CA) containing a beta-lactamase reporter gene under the control of a UAS response element was used to screen the Tox21 10K compound library. The cytotoxicity of the Tox21 compound library against the FXR-bla cell line was tested in parallel by measuring the cell viability using CellTiter-Glo assay in the same wells.
Tox21 Assay Protocol Summary:
FXR-bla cells were dispensed at 5000 cells/5uL/well in 1536-well black wall/clear bottom plates using a Multidrop Combi (Thermo Fisher Scientific, Waltham, MA) dispenser. After the assay plates were incubated at 37 C and 5% CO2 for 5 h, 23 nL of compounds dissolved in DMSO, positive controls or DMSO only was transferred to the assay plate by a Pintool station (Kalypsys, San Diego, CA), followed by addition of 1 uL Chenodeoxycholic acid (50 uM, final concentration in the wells). The assay plates were incubated at 37C for 16 h. After 1 uL of LiveBLAzerTM B/G FRET substrate was added using a Bioraptr Flying Reagent Dispenser (FRD) workstation (Beckman Coulter, Indianapolis, IN), the plates were incubated at room temperature for 2 h, and fluorescence intensity was measured by an Envision plate reader (PerkinElmer, Shelton, CT). For cell viability readout that measures cytotoxicity, 4uL/well of CellTiter-Glo reagent was added into the assay plates using a Bioraptr FRD. After 30 min incubation at room temperature, the luminescence intensity in the plates was measured using a ViewLux plate reader (PerkinElmer).
With ClC1=C(Cl)C2(Cl)C3C(Cl)C=CC3C1(Cl)C2(Cl)Cl (stereo not given) the Potency was “inactive”.
With Clc1ccc(COC(Cn2ccnc2)c2ccc(Cl)cc2Cl)cc1 (stereo not given) the Potency was 40.7 µM (active) and 17.3 µM (active) and 26.6 µM (active).
With FC(Cl)(Cl)Cl the Potency was “inactive”.
With ClC1=C(Cl)[C@]2(Cl)[C@H]3[C@H]([C@H]4C=C[C@H]3C4)[C@@]1(Cl)C2(Cl)Cl the Potency was “inactive”.
For O=C(CBr)c1ccc(O)cc1, the Potency was “inactive”.
In the case of CCCCCCCCCBr, the Potency is reported as “inactive”.
With Cc1cc(C)cc(OP(=O)(Oc2cc(C)cc(C)c2)Oc2cc(C)cc(C)c2)c1 the Potency was “inactive”.
With CC(C)OC(=S)S the Potency was “inactive”.
In the case of CCCCCCCCCCCCBr, the Potency is reported as 43.6 µM (active).
With CCOC(=O)CC(=O)CCl the Potency was “inactive”.
For CCCCCCCCCCCCCCCCCCn1cc[n+](C)c1, the Potency was 34.5 µM (active).
For Oc1cc(Cl)c(Cl)c(Cl)c1, the Potency was “inactive”.
In the case of CC1(C)CC/C(=C/c2ccc(Cl)cc2)C1(O)Cn1cncn1 (stereo not given), the Potency is reported as “inactive”.
In the case of [Cl][Sb]([Cl])[Cl], the Potency is reported as “inactive”.
For CCC(C)(C)C(=O)OC1=C(c2ccc(Cl)cc2Cl)C(=O)OC12CCCCC2, the Potency was “inactive”.
For BrCBr, the Potency was “inactive”.
For C[C@]12Cc3nonc3C[C@@H]1CC[C@@H]1[C@@H]2CC[C@@]2(C)[C@H]1CC[C@]2(C)O, the Potency was “inactive”.
In the case of CC1(C)CN=C(NN=C(/C=C/c2ccc(C(F)(F)F)cc2)/C=C/c2ccc(C(F)(F)F)cc2)NC1, the Potency is reported as 15.5 µM (active).
In the case of COc1ccc(N)cc1N, the Potency is reported as “inactive”.
For Clc1ccc(CO/N=C(\Cn2ccnc2)c2ccc(Cl)cc2Cl)c(Cl)c1, the Potency was “inactive”.
For [CH3][Hg][Cl], the Potency was 38.8 µM (active).
In the case of CC(Cc1ccc(C(C)(C)C)cc1)CN1C[C@@H](C)O[C@@H](C)C1 (stereo not given in full), the Potency is reported as “inactive”.
For CC(C)CCCCCCCOP(=O)(Oc1ccccc1)Oc1ccccc1, the Potency was “inactive”.
For N#CCCC(Br)(C#N)CBr (stereo not given), the Potency was “inactive”.
In the case of C[C@@H]1CC[C@@]2(OC1)O[C@H]1[C@@H](O)[C@H]3[C@@H]4CC[C@H]5C[C@@H](O[C@@H]6O[C@H](CO)[C@H](O[C@@H]7O[C@H](CO)[C@@H](O)[C@H](O[C@@H]8OC[C@@H](O)[C@H](O)[C@H]8O)[C@H]7O[C@@H]7O[C@H](CO)[C@@H](O)[C@H](O[C@@H]8O[C@H](CO)[C@@H](O)[C@H](O)[C@H]8O)[C@H]7O)[C@H](O)[C@H]6O)[C@H](O)C[C@]5(C)[C@H]4CC[C@]3(C)[C@H]1[C@@H]2C, the Potency is reported as 23.2 µM (active).
With N#CCCSCCC#N the Potency was “inactive”.
For O=c1c(C2CC(c3ccc(-c4ccc(Br)cc4)cc3)Cc3ccccc32)c(O)sc2ccccc12 (stereo not given), the Potency was “inactive”.
For N#CC(Cl)Cl, the Potency was “inactive”.
In the case of CCCN(CCC)c1c([N+](=O)[O-])cc(S(N)(=O)=O)cc1[N+](=O)[O-], the Potency is reported as 52.2 µM (active).
For c1ccc2cc3c(cc2c1)-c1cccc2cccc-3c12, the Potency was “inactive”.
In the case of c1ccc(Nc2ccc3ccccc3c2)cc1, the Potency is reported as “inactive”.
In the case of C=CCC1=C(C)C(OC(=O)C2C(C=C(C)C)C2(C)C)CC1=O (stereo not given), the Potency is reported as 46.3 µM (active).
With c1ccc(OCC2CO2)cc1 (stereo not given) the Potency was “inactive”.
For CS(=O)(=O)c1ccc(C(=O)C2C(=O)CCCC2=O)c([N+](=O)[O-])c1, the Potency was “inactive”.
With CCCCCCCCCCCCCCCC[n+]1ccccc1 the Potency was 51.3 µM (active) and 43.6 µM (active) and 29.8 µM (active).
In the case of COc1ccc(OC)c(CC(C)N)c1 (stereo not given), the Potency is reported as “inactive”.
For O=c1[nH]c2ccccc2n1CCCN1CCC(n2c(=O)[nH]c3cc(Cl)ccc32)CC1, the Potency was “inactive”.
In the case of Cc1ccc(OP(=O)(Oc2ccccc2)Oc2ccccc2)cc1, the Potency is reported as “inactive”.
In the case of COC(=O)N(C(=O)N1CO[C@@]2(C(=O)OC)Cc3cc(Cl)ccc3C2=N1)c1ccc(OC(F)(F)F)cc1, the Potency is reported as “inactive”.
In the case of CCOP(=O)(NC(C)C)Oc1ccc(SC)c(C)c1 (stereo not given), the Potency is reported as “inactive”.
